The values below come from PubChem BioAssay (NCATS).

The structures appear in SMILES notation. Inconclusive results are not listed. Where a call stands in place of a potency, no number is given. Calls of active or inactive are those of the source. Calls come from the whole dose curve; as a rule, active = well fitted cell-killing curve with a large enough effect; inconclusive = small, poorly fitted or top-dose-only effect; inactive = flat fitted curve, though single readings scatter.
Potency is the fitted concentration of half-maximal effect.

This test can be described thus: qHTS of pediatric cancer cell lines to identify multiple opportunities for drug repurposing: Primary screen for TC32 cells (AID 1347089). Note: nearly all actives have a fitted effect of over 60% in size. The following applies: TC32 Ewing sarcoma viability, CellTiter-Glo luminescence, 48 h; series mostly up to 45.8 µM. The source says:
Drug repurposing or repositioning has been offered as a strategy for drug development in oncology programs. This approach has special potential for childhood cancers and other rare or orphan diseases, where the expected return on new drug development has been a disincentive to pharmaceuticals.
In this project we exploit the poly-pharmacology of drugs to discover new indications via phenotypic screening of a panel of 19 well-characterized cell lines derived from solid tumors seen in children and adolescents. The goal is to identify approved drugs with previously unrecognized anticancer properties that has the potential to reveal new mechanisms and biological processes involved in carcinogenesis or drug resistance. We employed a titration-based paradigm (quantitative high-throughput screening or qHTS), where all compounds were tested at multiple concentrations for their effect on cell viability. Concentration-response curves (CRCs) were derived directly from the primary screen, and both potency and efficacy values were used to identify compounds with robust bioactivity profiles. We screened the NIH Chemical Genomics Center (NCGC) Pharmaceutical Collection (NPC) and Mechanism Interrogation Plate (MIPE) small molecule collections of approved and investigational compounds against these cell lines; and measured metabolically active cells after 48 hours of compound treatment as a proxy for cell viability.
Assay Submitter: Nathalia J. Martinez, National Center for Advancing Translational Sciences, National Institutes of Health, Rockville, MD, USA; email: natalia.martinez@nih.gov
[1] Shen, M et al. Quantitative high-throughput phenotypic screening of pediatric cancer cell lines identifies multiple opportunities for drug repurposing. Oncotarget 2017 Dec 19;9(4):4758-4772. PMID 29435139.
The cells were obtained from University of North Carolina (UNC), Pediatric Preclinical Testing Program (PPT), and Coriell Institute (CI).
qHTS cell viability assay:
Cells were assayed in growth media at a density of 500-1,000 cells/well. Five microliters of cells were dispensed into 1,536-well, white, solid-bottom, TC-treated plates (Greiner Bio One) using a multidrop dispenser and incubated at 37 degrees C, 5% CO2, under a humidified atmosphere for 5 hours. Twenty-three nanoliters of compounds and controls (neutral control DMSO or positive control bortezomib at final concentration of 2.3 uM) were subsequently transferred by Kalypsys pintool. For primary screens, the MIPE collection was tested at 11-point dilutions (final concentrations range from 0.78 nM to 46 µM) and the NPC collection at 8-point dilutions (final concentrations range from 0.59 nM to 46 µM). Compounds tested in follow-up screens were assayed at 11-point dilutions. Cells were incubated for 48 hours, followed by addition of 3 uL of CellTiter-Glo (Promega). After a 15min incubation at room temperature, samples were analyzed for luminescence intensity using a ViewLux High-throughput CCD imager equipped with clear filters.
As for `COc1ccc(CC2SC(=O)NC2=O)cc1C(=O)NCc1ccc(C(F)(F)F)cc1` (stereo not given), the Potency result was “inactive”. As to `CC[C@@H]1C(=O)N(C)c2cnc(Nc3ccc(C(=O)NC4CCN(C)CC4)cc3OC)nc2N1C1CCCC1`, the Potency was 234 nM (active). For the compound `O=C(Cc1ccc(-c2ccc(OCCN3CCOCC3)cc2)cn1)NCc1ccccc1`, the Potency was 117 nM (active). Take `Cc1cc(Nc2cc(NC(=O)c3c(Cl)cccc3Cl)ccn2)nc(N)n1`: the Potency is 930 nM (active). For the compound `CNC(=O)c1ccc(-c2cnc3ncc(Cc4ccc5ncccc5c4)n3n2)cc1F`, the Potency entry was “inactive”. Then `CCOC(=O)C1=C(C)NC2=C(C(=O)CC(C)(C)C2)C1c1ccc(-c2ccccc2)cc1` (stereo not given), with “inactive”; and `Nc1cc(C(F)(F)F)c(-c2cc(N3CCOCC3)nc(N3CCOCC3)n2)cn1`, with 2620 nM (active); and `CN1c2cc(O)c(N=NC(N)=O)cc2CC1S(=O)(=O)O` (stereo not given), with “inactive”.

Take `CC(C)c1cnn2c(NCc3ccccc3)cc(N[C@@H](CO)[C@H](O)CO)nc12`: the Potency is 1470 nM (active). Then `CC(C)c1ccccc1Cc1cc(C(=O)Nc2ccc(S(=O)(=O)c3ccccc3C(C)(C)C)cc2)c(O)c(O)c1O`, with “inactive”; and `Cc1ccc(NC(=O)C2(c3ccc4c(c3)OC(F)(F)O4)CC2)nc1-c1cccc(C(=O)O)c1`, with 234 nM (active); and `C[C@@H]1COC(Nc2ccc3ncnc(Nc4ccc(OCc5nccs5)c(Cl)c4)c3c2)=N1`, with “inactive”. The value for `CN1CCN(c2cc(C(=O)Nc3ccc4c(c3)-c3c(c(C(N)=O)nn3-c3ccc(F)cc3)CC4)c(Cl)cn2)CC1` was “inactive”; that for `Clc1ccc2ncc(-c3cccc(NC4CNC4)n3)n2c1` was “inactive”; that for `Cc1nc2ccc(CN(C)c3ccc(C(=O)N[C@@H](CCC(=O)O)C(=O)O)s3)cc2c(=O)[nH]1` was 131 nM (active). `CCS(=O)(=O)c1cccc(-c2cc(C(=O)NC3CCN(C)CC3)c(C)c3[nH]c4ncc(C)cc4c23)c1`: the Potency was 415 nM (active). Then `Cc1cc(Nc2nc(N[C@@H](C)c3ccc(F)cc3)c(C#N)cc2F)n[nH]1`, with 2620 nM (active); and `CN1CC[C@@H](c2c(O)cc(O)c3c(=O)cc(-c4ccccc4Cl)oc23)[C@@H](O)C1`, with 466 nM (active).

In the case of `CCCCc1nc2cc(C=CC(=O)NO)ccc2n1CCN(CC)CC`, the Potency is 5870 nM (active). The value for `OCCCNc1cc(-c2ccnc(Nc3cccc(Cl)c3)n2)ccn1` was 370 nM (active); that for `Cc1cnc(Nc2ccc(F)cc2Cl)nc1-c1c[nH]c(C(=O)N[C@H](CO)c2cccc(Cl)c2)c1` was “inactive”; that for `CNC(=O)c1cc(Oc2ccc(NC(=O)Nc3cc(C(C)(C)C)nn3-c3ccc4ncccc4c3)c(F)c2)ccn1` was “inactive”.

As for `Cc1c(CN2CCN(S(C)(=O)=O)CC2)sc2c(N3CCOCC3)nc(-c3cnc(N)nc3)nc12`, the Potency was 294 nM (active).

Turning to `CCN(CC)CCCCNc1ncc2cc(-c3cc(OC)cc(OC)c3)c(NC(=O)NC(C)(C)C)nc2n1`, the Potency entry is “inactive”. The value for `CC(C)(O)CCc1ccc(OCc2cc(-c3cccc(OC(F)F)c3)c3ncccc3c2)cc1` was “inactive”; that for `Cc1cc(C(=O)N2CCN(c3cccc(Cl)c3)CC2)n(-c2ccccc2)n1` was 2940 nM (active). Then `COC(=O)C[C@](O)(CCCC(C)(C)O)C(=O)O[C@@H]1C(OC)=C[C@]23CCCN2CCc2cc4c(cc2[C@H]13)OCO4`, with “inactive”. On to `CC(=O)Nc1sc2c(c1-c1nc3ccccc3s1)CNC2`, for which the Potency entry is “inactive”. For `CC=CC1=C(C(=O)O)N2C(=O)[C@H](NC(=O)[C@H](N)c3ccc(O)cc3)[C@@H]2SC1`, the Potency result is “inactive”. The value for `Cc1cc(Nc2cc(N3CCN(C)CC3)nc(C=Cc3ccccc3)n2)n[nH]1` was 6020 nM (active); that for `COc1cc2ncnc(Nc3ccc(F)c(Cl)c3)c2cc1NC(=O)C=CCN1CCCCC1` was “inactive”. Regarding `CC(C)Nc1cc(C(F)(F)F)cc2nc(NC(=O)c3cccnc3)nn12`, the Potency result was “inactive”.

`COc1cc(=C2C=c3ccccc3=N2)[nH]c1=Cc1[nH]c(C)cc1C`: the Potency entry was “inactive”. Turning to `CC1=C(CO)C(=O)O[C@@H]([C@@H](C)[C@H]2CC[C@H]3[C@@H]4C[C@H]5O[C@]56[C@@H](O)C=CC(=O)[C@]6(C)[C@@H]4CC[C@]23C)C1`, the Potency was 2340 nM (active). The value for `Nc1ncnc2c1c(-c1cccc(OCc3ccccc3)c1)cn2C1CC(CN2CCCC2)C1` (stereo not given) was 6580 nM (active); that for `CCCn1c(=O)c2[nH]c(-c3cnn(Cc4cccc(C(F)(F)F)c4)c3)nc2n(CC)c1=O` was “inactive”. The value for `CCN1CCN(Cc2ccc(-c3cc4c(N[C@H](C)c5ccccc5)ncnc4[nH]3)cc2)CC1` was 117 nM (active); that for `C=CCn1c(=O)c2cnc(Nc3ccc(N4CCN(C)CC4)cc3)nc2n1-c1cccc(C(C)(C)O)n1` was 2620 nM (active).

For `COc1ccc2c(OCc3nnc4ccc(-c5ccccc5)nn34)ccnc2c1`, the Potency entry is “inactive”. The value for `COc1cccc2nc(-c3cccs3)nc(NN3C(=O)C=C(C)C3=O)c12` was 1860 nM (active).
